Assay results from the supplement of paper PMC6555819.

Tests used:
Experiment in all cases: PBM binding z-score (relative to random genomic background probes); higher = stronger binding; sequences stand for … in GC…GCGATTGACAGCGTAGAATGAAGG
[1] = test system: FXR:RXRa (NR concentration 270 nM, RXRa partner concentration 90 nM)
How it was run: (§1)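 The probes on custom Agilent 4×180K protein-binding microarrays were double-stranded, with 34-nt variable regions bearing direct-repeat seeds, single-nucleotide variants, half-site ablations and random human genomic background sequences. Incubation lasted 1 h with ligand-free nuclear receptor dimers in PBS pH 7.4, 2% milk, 0.02% Triton X-100, 1 mM DTT, 0.2 mg/mL BSA and 0.4 mg/ml salmon testes DNA. Antibodies against each partner (one per run) detected bound dimers, and fluorescence scans were regression-normalized. Binding z-scores take the random background probes as reference.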

[2] = test system: LXRa:RXRa (NR concentration 270 nM, RXRa partner concentration 90 nM)
How it was run: as §1

[3] = test system: LXRa homodimer (NR concentration 270 nM)
How it was run: as §1

[4] = test system: LXRb:RXRa (NR concentration 270 nM, RXRa partner concentration 90 nM)
How it was run: as §1

[5] = test system: LXRb homodimer (NR concentration 270 nM)
How it was run: as §1

[6] = test system: PPARa:RXRa (NR concentration 270 nM, RXRa partner concentration 90 nM)
How it was run: as §1

[7] = test system: PPARg:RXRa (NR concentration 180 nM, RXRa partner concentration 90 nM)
How it was run: as §1

[8] = test system: PPARg:RXRa 270nM:90nM, anti-RXR (NR concentration 270 nM, RXRa partner concentration 90 nM)
How it was run: as §1

[9] = test system: PPARg:RXRa 30nM:10nM, anti-RXR (NR concentration 30 nM, RXRa partner concentration 10 nM)
How it was run: as §1

[10] = test system: PPARg:RXRa 90nM:30nM, anti-RXR (NR concentration 90 nM, RXRa partner concentration 30 nM)
How it was run: as §1

[11] = test system: PPARg:RXRa DBDmut IVT, anti-RXR (DBD mutation: RXRa K156A/R161A, NR concentration 270 nM, RXRa partner concentration 90 nM)
How it was run: as §1

[12] = test system: PPARg:RXRa IVT, anti-PPARg (NR concentration 270 nM, RXRa partner concentration 90 nM)
How it was run: as §1

[13] = test system: PPARg DBDmut:RXRa IVT, anti-PPARg (DBD mutation: PPARg1 K132A/R137A, NR concentration 270 nM, RXRa partner concentration 90 nM)
How it was run: as §1

[14] = test system: PPARg DBDmut IVT, anti-PPARg (DBD mutation: PPARg1 K132A/R137A, NR concentration 270 nM)
How it was run: as §1

[15] = test system: PPARg homodimer (NR concentration 180 nM)
How it was run: as §1

[16] = test system: PXR:RXRa (NR concentration 270 nM, RXRa partner concentration 90 nM)
How it was run: as §1

[17] = test system: PXR homodimer (NR concentration 270 nM)
How it was run: as §1

[18] = test system: RARa:RXR (NR concentration 270 nM, RXRa partner concentration 90 nM)
How it was run: as §1

[19] = test system: RARa homodimer (NR concentration 270 nM)
How it was run: as §1

[20] = test system: RARb:RXRa (NR concentration 270 nM, RXRa partner concentration 90 nM)
How it was run: as §1

| Sequence | PBM binding z-score [1] | PBM binding z-score [2] | PBM binding z-score [3] | PBM binding z-score [4] | PBM binding z-score [5] | PBM binding z-score [6] | PBM binding z-score [7] | PBM binding z-score [8] | PBM binding z-score [9] | PBM binding z-score [10] | PBM binding z-score [11] | PBM binding z-score [12] | PBM binding z-score [13] | PBM binding z-score [14] | PBM binding z-score [15] | PBM binding z-score [16] | PBM binding z-score [17] | PBM binding z-score [18] | PBM binding z-score [19] | PBM binding z-score [20] |
| --- | --- | --- | --- | --- | --- | --- | --- | --- | --- | --- | --- | --- | --- | --- | --- | --- | --- | --- | --- | --- |
| CGTCAAAGTTCAACGTAACGTAACAGAAAGCAGC | 6.54 | 5.59 | 2.98 | 3.72 | 1.38 | 4.94 | 4.58 | 4.97 | 2.08 | 3.84 | 0.266 | 1.76 | 0.727 | 1.04 | 2.48 | 4.4 | 2.41 | 3.07 | 1.3 | 5.18 |
| TCGAGTAGGTTACCAATGGGGCATTCAACTTTCT | 0.374 | 1.64 | -0.293 | 1.55 | 0.172 | 1.67 | 0.652 | 1.67 | 1.26 | 1.67 | 3.18 | 3.11 | -0.0959 | -0.457 | 0.301 | 0.506 | -0.241 | 0.916 | -0.285 | 1.14 |
| TCATATAGGTATTACAGGTGAAAGTCGGCATCTA | 1.47 | 2.05 | 1.08 | 1.34 | 0.496 | 1.67 | 1.1 | 2.38 | 4.15 | 3.27 | 3.05 | 1.69 | 0.864 | 0.68 | 1.37 | 0.945 | 0.656 | 1.39 | 1.42 | 0.578 |
| GCTGCTAGGTGAGGTTGGTCAGCTAACGGGTACG | -0.483 | -0.442 | -0.661 | -0.672 | -0.761 | -0.326 | -0.331 | -0.69 | -1.04 | -0.961 | 2.07 | 0.995 | -0.621 | -0.843 | -0.464 | -0.499 | -0.63 | -0.358 | -0.904 | 0.502 |
| AGAACGAGGGCAATGAGTTGAAAGCACGGGTGGC | 0.345 | 0.43 | -0.528 | -0.0192 | -0.804 | 1.57 | 1.36 | 1.21 | -0.135 | 0.569 | 3.01 | 2.76 | 0.626 | -0.78 | 0.52 | 1.67 | 5.02 | 0.551 | -0.34 | 2.03 |
| ACTAGTTGGTCAGCTGAGGTCTCACACAATTCGG | 0.132 | -0.314 | -0.301 | -0.188 | -0.19 | 0.142 | 0.384 | 0.246 | -0.202 | 0.00207 | 1.19 | 0.901 | 0.251 | 0.203 | 0.325 | 0.286 | -0.249 | 0.165 | 0.106 | 1.05 |
| CCTTACGGGTCACTCCCGGTTATAGCATCGGAGT | 4.78 | 7.33 | 2 | 4.66 | 0.279 | 4.23 | 2.63 | 3.52 | 0.522 | 2.33 | 2.29 | 3.2 | -0.351 | 0.418 | 2.11 | 3.32 | 0.36 | 3.34 | 1.06 | 3.65 |
| CCGACTGGGGAAGAAAGGTTACCATACCATCCGG | 0.169 | 0.579 | -0.0766 | 0.683 | -0.64 | 2.22 | 1.84 | 3.17 | 1.15 | 2.6 | -0.325 | 0.33 | -0.996 | -0.95 | 0.579 | 0.747 | -0.0818 | 1.3 | 0.0486 | 1.23 |
| TAGCCTAGGTCATGCGGGCCAGTAGAGTGTCGGC | 4.11 | 3.32 | -0.00774 | 1.64 | -0.216 | 3.58 | 1.91 | 2.64 | 0.154 | 1.57 | 1.93 | 2.8 | -0.889 | -0.693 | 0.316 | 1.39 | -0.448 | 2.37 | -0.56 | 3.75 |
| CCTACTCGGCCACGAAAGGTCATTGATTCAGTGA | 3.82 | 5.15 | 5.64 | 4.28 | 0.938 | 4.36 | 1.93 | 3.43 | 1.33 | 2.24 | 2.57 | 2.28 | -0.0183 | -0.203 | 3.66 | 5.12 | 1.83 | 5.43 | 1.61 | 4.03 |
| TTACCAAGGTGAGCTGATGTCGTTGATCCAACTC | 0.178 | -0.111 | -0.671 | -0.252 | -0.971 | 0.344 | 0.146 | 0.25 | 0.147 | 0.11 | 1.17 | 1.55 | -0.517 | 0.259 | -0.264 | 0.24 | -0.552 | 0.2 | -0.759 | 0.933 |
| TAGCCTAGGTCAGATCGGGCCTGTATACGCTATA | 1.56 | 0.715 | -0.411 | 0.501 | -0.0997 | 1.49 | 0.482 | 0.395 | -0.139 | 0.162 | 0.244 | 1.36 | -0.328 | 0.156 | 0.016 | 0.238 | -0.728 | 1.22 | -0.734 | 2.8 |
| TCTCGGAGGACCCGAAAGGTCAGAGCTCGACATC | 2.35 | 2.99 | 1.17 | 2.77 | -0.541 | 3.34 | 0.565 | 2.23 | 2.07 | 2.11 | 1.1 | 0.853 | -0.22 | -0.929 | 1.7 | 3.45 | -0.23 | 4.13 | 0.185 | 3.68 |
| CCTACAGGGCCATCAGGTCATTGATATCAACGTT | 1.88 | 1.31 | 0.875 | 1.51 | -0.272 | 2 | 0.835 | 1.04 | 0.253 | 0.77 | 0.49 | 1.32 | -0.452 | -0.51 | 1.27 | 1.71 | 0.581 | 1.89 | 0.0859 | 2.38 |
